The whole screen tested about 290,000 compounds, of which about 3,000 (1%) were called active. No stated cut-off is given here; in the data, active means inhibition mostly above about 36% (no sharp cut-off); inactive means mostly below about 34%. What follows is part of a selection rich in actives, with near analogues and random picks from the rest.

A short description of the test: NOD1 signaling inhibitors, primary screen, cell-based, luminescence, uHTS (AID 1578).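 Further: HEK-293T reporter cells stimulated with the NOD1 agonist gamma-tri-DAP.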 The settings on record: NOD1-driven NF-kB luciferase reporter cells, at 4 µM, active compounds read high.
As to `COc1cccc2cc(-c3cc(=O)oc4ccc(OCC(C)=O)cc34)oc12`, the inhibition was 39% (inactive).
Then `CCCOc1ccc(N2C(=O)CC(N(CCc3ccc(OC)c(OC)c3)C(=S)Nc3ccccc3)C2=O)cc1` (stereo not given), with -8.1% (inactive); and `COc1ccccc1NC(=O)/C=C/c1ccc(OC)c(S(=O)(=O)N2CCOCC2)c1`, with -9.3% (inactive); and `CC(C)N(c1ccccc1)c1ccc(NC(=S)NCCN(C)C)cc1`, with -23.3% (inactive).
With `CC(=O)c1c(C)[nH]c(C(=O)OCC(=O)Nc2ccccc2Cl)c1C` the figure was 51.1% (active); with `CC1(C)CC(=O)C(C(c2ccccc2F)C2C(=O)CC(C)(C)CC2=O)C(=O)C1`, 0.7% (inactive).
With `Cc1ccc(S(=O)(=O)Nc2nc3ccccc3nc2NCC2CCCO2)c(C)c1` (stereo not given) the figure was -1.8% (inactive); with `CCOc1ccc(C(Nc2cccnc2)c2cc(Cl)c3cccnc3c2O)cc1` (stereo not given), 67.5% (active); with `CCN1CNC(=S)N(c2cccc(C)c2)C1`, -5.8% (inactive).
As for `Cc1cccc2c(C(=O)O)c3c(nc12)CCCCC3`, the inhibition is -22.2% (inactive).
Then `COc1ccc(NC(=O)CSc2nnc(CN3CCOCC3)n2C)cc1Cl`, with -15% (inactive); and `COc1ccc(-c2cc(C3CCN(c4cc(Cl)nc(N)n4)CC3)[nH]n2)cc1`, with 25.9% (inactive); and `Cc1ccc(N/N=C(/Sc2nnnn2-c2ccccc2)C(=O)c2ccccc2)cc1`, with -42.4% (inactive).
Then `COc1cc2c(cc1OC)CN(CC(=O)Nc1ccc(C)c(S(=O)(=O)N3CCOCC3)c1)CC2`, with -14.6% (inactive); and `CN1CCN(c2nc(-c3ccccc3)cc(C(F)(F)F)n2)CC1`, with -26.3% (inactive).
Then `O=c1[nH]c2ccc(Cl)cc2c(-c2ccccc2)c1SC(=S)N1CCCCC1`, with 47% (inactive); and `Cn1ccs/c1=N\C(=O)Nc1ccccc1`, with -7.2% (inactive).
With `COc1cc(/C=C/C(=O)N2CCOCC2)ccc1OCc1ccccc1`, the inhibition is -102% (inactive).
Then `N/C(=N\OC(=O)c1ccccc1)c1ccccn1`, with 18.4% (inactive); and `Cc1ccc(-c2csc(N(C)C(=O)c3c(C)nn(-c4ccccc4)c3Cl)n2)cc1`, with 33.6% (inactive).
Then `N#CCOC(=O)[C@H](Cc1ccccc1)N1C(=O)c2ccccc2C1=O`, with -3.8% (inactive); and `CCCCCCC(=O)Nc1ccc(Cl)cn1`, with -24.4% (inactive); and `c1ccn2cc(-c3ccc4c(c3)OCCO4)nc2c1`, with 45.8% (active).
Then `CN1C2CCC1/C(=C\c1ccccc1)C(=O)/C2=C\c1ccccc1`, with 36.3% (inactive); and `c1ccc(Oc2cnc3ccccc3n2)cc1`, with 13.1% (inactive).

The term inhibition denotes the change of the read-out against control, counted positive when it falls.

Values taken from PubChem BioAssay AID1578 (Sanford-Burnham Center for Chemical Genomics, 2009).
